# High-throughput results deposited in PubChem BioAssay by several laboratories.
# Shown are actives, neighbours in structure and some others; about 7% of the full set was active somewhere.
# AHR activator: human AHR activation; P35869; AHR-responsive luciferase reporter cells, luminescence; activation, % at 5 µM; 320,000 tested, 2.5% active; AID 2796; in the data active = activation above about 47%;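 note: 0% = vehicle wells and 100% = reference agonist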
# NR3A LBD binder: NR3A (human) ligand-binding domain modulation. NR3A LBD differential scanning fluorimetry, Tm shift; 0% = protein alone, 100% = glycine-bound protein. AID 1259313. Tm shift relative to glycine control, % at 25 µM. 340,000 tested, 2.5% active;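 active = melting temperature shift of at least 10% of the positive control shift, at one fixed dose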
# ADAM17 inh: inhibitors of human ADAM17; P78536; recombinant ADAM17, EDANS/DABCYL FRET peptide cleavage; inhibition, % at 6.95 µM; 370,000 tested, 0.83% active;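 active = inhibition above the mean of compounds lying between control limits plus 3 SD, set per campaign, cut at about 8.5% in these data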;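 note: 0% = DMSO-only wells as the low control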
# ADAM10 inh: ADAM10 inhibition, QFRET primary screen. recombinant ADAM10, EDANS/DABCYL FRET peptide cleavage, 3 h. O14672. 370,000 tested, 0.62% active. inhibition, % at 7 µM;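 active = inhibition above a per-campaign cutoff equal to the mean of compounds falling between control-based bounds plus 3 SD, cut at about 20% in these data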;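 note: 0% = DMSO wells while the 100% control is not disclosed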
# Target sequence (O14672 214-748 limits assumed): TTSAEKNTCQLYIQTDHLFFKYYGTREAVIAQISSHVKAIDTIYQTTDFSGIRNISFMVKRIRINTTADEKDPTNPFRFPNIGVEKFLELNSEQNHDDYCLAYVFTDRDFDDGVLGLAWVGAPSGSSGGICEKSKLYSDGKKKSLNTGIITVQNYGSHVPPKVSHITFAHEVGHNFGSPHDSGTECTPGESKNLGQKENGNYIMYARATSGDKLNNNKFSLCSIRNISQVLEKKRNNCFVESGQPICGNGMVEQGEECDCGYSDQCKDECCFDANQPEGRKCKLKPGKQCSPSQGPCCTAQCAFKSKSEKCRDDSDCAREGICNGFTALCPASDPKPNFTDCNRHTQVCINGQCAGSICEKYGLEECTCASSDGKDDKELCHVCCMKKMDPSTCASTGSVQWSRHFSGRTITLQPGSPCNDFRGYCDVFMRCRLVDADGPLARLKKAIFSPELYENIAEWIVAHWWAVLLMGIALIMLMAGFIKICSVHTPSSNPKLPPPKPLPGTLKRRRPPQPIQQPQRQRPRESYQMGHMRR
# KLK7 zymogen act: activators of human kallikrein-7 zymogen. purified proKLK7, EDANS-DABCYL substrate fluorescence; 100% is mature enzyme control, 0% vehicle. activation, % at 7 µM. 370,000 tested, 0.9% active. AID 652039;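 active = activation above the mean of all tested compounds plus 3 SD, computed per campaign excluding outliers beyond control limits, cut at about 13% in these data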
# rCAG binder: molecules binding r(CAG) RNA repeats. r(CAG) RNA repeat, TO-PRO-1 dye displacement fluorescence. inhibition, % at 3 µM. 370,000 tested, 1.3% active;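 active = inhibition above the plate cutoff, the mean of all test compounds on that plate plus 3 SD, cut at about 35% in these data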;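 note: 0% = DMSO alone and 100% = 100 µM mitoxantrone as full dye displacement; higher means more dye released from RNA so lower well fluorescence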
# KLK7 act conf: confirmation of human kallikrein-7 zymogen activators; 3,200 tested, 68% active; shares compounds with KLK7 zymogen act; AID 686949; activation, % at 7 µM; purified proKLK7, EDANS-DABCYL substrate fluorescence; scaled: vehicle 0, mature enzyme 100;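 active = activation, as change over the incubation, above the mean of all tested compounds plus 3 SD, cut at about 13% in these data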
# EDANS-DABCYL int: optically interferes with EDANS-DABCYL signal, flagging KLK7 hits; activation, % at 7 µM; 3,200 tested, 80% active; AID 686952; EDANS-DABCYL substrate fluorescence interference, no enzyme, 4 h; solvent 0%, active enzyme control 100%; shares compounds with KLK7 zymogen act;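 active = activation above the all-compound mean plus 3 SD, ignoring values outside control-based bounds, cut at about 4.8% in these data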;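 note: value is the 4 h activation minus the activation read at time zero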
# * = called active by the depositor; i = inactive; / = no result shown.
SMILES,AHR activator,NR3A LBD binder,ADAM17 inh,ADAM10 inh,KLK7 zymogen act,rCAG binder,KLK7 act conf,EDANS-DABCYL int
CCOC(=O)c1c(-c2ccccc2)cn2c(C)cc(C)nc12,1,-1,-168,i,13*,-3,6,-2
N#Cc1nc(-c2cccs2)oc1NCCN1CCOCC1,9,2,-376,i,28*,-4,42*,39*
O=C(O)c1ccc(/C=N\Nc2ccc(S(=O)(=O)N3CCOCC3)cc2[N+](=O)[O-])cc1,1,1,-3,-5,-1,1,/,/
O=c1c(-c2cccs2)nc2ccccc2n1C(c1ccccn1)c1nc2ccccc2[nH]1 (stereo not given),/,/,-311,i,17*,17,13,14*
Cc1ccc(-c2cc(C(=O)NCc3ccco3)c3ccccc3n2)o1,6,-1,-183,i,18*,18,-11,-2
Cc1cccn2c(=O)c3cc(C(=O)NCCc4ccccc4)c(=N)n(CC4CCCO4)c3nc12 (stereo not given),0,-2,i,i,-4,4,/,/
O=C(COC(=O)c1ccccc1SCC(=O)NC1CCS(=O)(=O)C1)NC1CCS(=O)(=O)C1 (stereo not given),0,0,-11,-39,14*,-1,19*,19*
CCn1c(COc2ccccc2)nnc1SCC(=O)Nc1ccc(Oc2ccccc2)cc1,/,/,-1,3,0,5,/,/
CCC[C@H]1[C@@H](NCc2cccs2)CC[C@@]23CCCN2C(=O)CCC[C@@H]13,/,/,1,3,/,/,/,/
COc1ccc2c(c1)CCc1cc(C(=O)O)sc1-2,3,0,i,i,56*,3,59*,67*
COC(=O)COc1cc(C)cc2oc(=O)c(CC(=O)OC)c(C)c12,3,0,-180,i,74*,-2,97*,99*
Cc1c(O)c(CN2CCCC2)cc2c3c(c(=O)oc12)CCC3,-1,-3,i,i,70*,13,67*,65*
COc1ccc2oc(=O)c(C(=O)N3CCN(C(=O)c4ccco4)CC3)cc2c1,3,-1,-310,i,26*,2,27*,30*
O=S1(=O)c2c(cccc2N2CCSCC2)Oc2ccccc2CN1Cc1cn(Cc2ccccc2C(F)(F)F)nn1,/,/,8,4,-5,9,/,/
CNC(=O)COC(=O)c1ccccc1Oc1ccccc1,-1,-2,3,2,0,-1,/,/
CNC(=S)NNC(=O)c1cccn(Cc2ccc(Cl)c(Cl)c2)c1=O,-2,-2,-55,-319,21*,1,31*,34*
NC(=O)c1c(N)[nH]c(C(=O)c2ccccc2)c1-c1ccccc1Cl,/,/,-2,-7,0,6,/,/
CC(C)Oc1ccc(CNC(=S)Nc2ccccc2)cc1Cl,1,-3,0,2,0,0,/,/
CCN(CC(=O)NCc1cccs1)C(=O)c1ccc(NS(=O)(=O)c2ccc(F)cc2)cc1,2,4,0,-4,0,3,/,/
COC(=O)[C@H](C)N(CCc1cn(Cc2ccccc2)nn1)S(=O)(=O)c1ccccc1Br,/,/,-3,-13,0,5,/,/
COc1ccc(N2C3=C(C(=O)CC(C)(C)C3)C(c3ccccc3OC)C3=C2CC(C)(C)CC3=O)cc1,2,-2,-176,-493,22*,-9,-27,-21
O=C(N=Nc1c(O)[nH]c2ccc(F)cc12)c1ccc(NS(=O)(=O)c2cccs2)cc1,5,0,-8,-15,0,5,/,/
O=C1N2Cc3ccccc3C2CS(=O)(=O)N1Cc1ccccc1 (stereo not given),/,/,2,3,-1,4,/,/
C=C(C)Cn1c2ccc(NC(=O)NCCc3ccccc3)cc2c(=O)n1C,/,/,i,i,27*,2,8,20*
CCN(C)c1ccc(/C=N\n2nnnc2N)cc1,31,-1,-91,-381,13*,2,46*,43*
SMILES,AHR activator,NR3A LBD binder,ADAM17 inh,ADAM10 inh,KLK7 zymogen act,rCAG binder,KLK7 act conf,EDANS-DABCYL int
COc1cccc2sc3cc(NCc4ccc5c(c4)OCO5)ccc3c(=O)c12,76*,-3,-213,i,42*,6,47*,46*
CC(=O)Nc1nc2n(n1)C(c1ccccc1)C=C(c1ccccc1)N2 (stereo not given),3,2,/,/,/,/,/,/
CCN(C(=O)[C@@H](C1CC1)[C@@H](O)c1ccc(Cl)cc1)c1ccccc1,/,/,0,3,0,-3,/,/
Cc1ccc2nc3c(cc(C#N)c(=O)n3-c3nccs3)c(=O)n2c1,14,0,i,i,25*,1,61*,73*
Cc1cccc(NC(=O)CCCN2C(=O)C3CC=CCC3C2=O)c1 (stereo not given),1,2,6,-6,0,-1,/,/
C[C@H]1[C@@H](NC(=O)c2cccc(N(C)C)c2)CC[C@@]23CCCN2C(=O)CCC[C@@H]13,/,/,-28,-87,/,/,/,/
CCOP(=O)(OCC)/C(C#N)=C/c1cc(OC)ccc1OC,/,2,-33,-89,42*,-6,39*,39*
Fc1cccc(Cn2ccc3ccc(-c4ccc5ccn(Cc6ccccc6)c5c4)cc32)c1,/,/,-18,-62,-2,17,/,/
NC(=O)CSc1nnc(NC(=O)c2ccc(S(=O)(=O)N3CCOCC3)cc2)s1,-3,-1,5,2,0,8,/,/
CC[C@H](CCCc1ccc(OC)cc1)CCC(=O)N(c1ccccc1)c1ccccc1,/,/,0,4,0,7,/,/
CCCC(c1nnnn1C(C)(C)CC)N(Cc1ccco1)Cc1cc2ccc(OC)cc2[nH]c1=O (stereo not given),/,-6,-185,i,19*,-3,-2,-1
COc1ccc(Oc2coc3c(CN4CCOCC4)c(O)ccc3c2=O)cc1,-1,0,-83,-280,29*,2,12,15*
O=S1(=O)CCN2C=C(Cl)C=C(Cl)C2=N1,1,-1,-469,i,25*,2,33*,29*
CC(C)(C)c1ccc(S(=O)(=O)N2CCC(c3cn4ccccc4n3)CC2)cc1,/,/,-17,-44,-1,7,/,/
CCOc1ccc(N2CC(C(=O)Nc3nnc(CC)s3)CC2=O)cc1 (stereo not given),6,-1,0,-2,0,-1,/,/
CCOc1ccccc1C(=O)Nc1ccc(S(=O)(=O)Nc2nccc(C)n2)cc1,3,-1,-2,4,1,18,/,/
